Bioassay records deposited in PubChem BioAssay by several laboratories.
Hits are enriched below; roughly 4.2% of the tested compounds scored in any of these assays.
GAA850 FXN act = FXN promoter activators, primary screen, cell-based, luciferase luminescence, HEK293 lucGAA850; 360,000 tested, 0.56% active; HEK293 lucGAA850 FXN promoter luciferase reporter, 24 h; percent of 10 µM SAHA response; activation, % at 6 µM;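 active = activation above the average of all compounds screened plus 3 SD, cutoff fixed separately per campaign, cut at about 7.5% in these data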;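 note: 0% = DMSO wells and 100% = 10 µM SAHA wells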
esBAF inh = Bmi1 luciferase reporter increase in mESCs, primary screen, esBAF inhibitor project, mouse ES cells, Bmi1 luciferase knock-in, single point; 24 h; 100% = twice the neutral-well signal; reporter increase, % at 12.5 µM; 350,000 tested, 2% active; AID 602393, 2012; in the data active = activation above about 40%; inconclusive = no clear call, values can overlap the other calls;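 note: 0% = median of the plate's neutral control wells and 100% = double that signal; a rise in the Bmi1 reporter signal indicates esBAF inhibition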
MITF act = activators of MITF-driven TRPM1 promoter reporter, primary screen, cell-based, SK-MEL-5, luciferase, single point; SK-MEL-5 TRPM1-promoter luciferase, 24 h; % of positive control, neutral wells = 0; activation, % at 12.5 µM; 300,000 tested, 0.75% active;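 active = mean activation of at least 80% with every replicate also reaching 80%; inconclusive = mean reaches 80% but some replicate falls short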;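 note: 0% = neutral control wells and 100% = parthenolide positive control wells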
AHR activator = AHR activators, primary screen, cell-based, luminescence, luciferase reporter, human | activation, % at 5 µM | 320,000 tested, 2.5% active | AID 2796, 2010 | AHR-responsive luciferase reporter cells; in the data active = activation above about 47%;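 note: 0% = vehicle wells and 100% = reference agonist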
Target sequence (P35869 whole entry, looked up): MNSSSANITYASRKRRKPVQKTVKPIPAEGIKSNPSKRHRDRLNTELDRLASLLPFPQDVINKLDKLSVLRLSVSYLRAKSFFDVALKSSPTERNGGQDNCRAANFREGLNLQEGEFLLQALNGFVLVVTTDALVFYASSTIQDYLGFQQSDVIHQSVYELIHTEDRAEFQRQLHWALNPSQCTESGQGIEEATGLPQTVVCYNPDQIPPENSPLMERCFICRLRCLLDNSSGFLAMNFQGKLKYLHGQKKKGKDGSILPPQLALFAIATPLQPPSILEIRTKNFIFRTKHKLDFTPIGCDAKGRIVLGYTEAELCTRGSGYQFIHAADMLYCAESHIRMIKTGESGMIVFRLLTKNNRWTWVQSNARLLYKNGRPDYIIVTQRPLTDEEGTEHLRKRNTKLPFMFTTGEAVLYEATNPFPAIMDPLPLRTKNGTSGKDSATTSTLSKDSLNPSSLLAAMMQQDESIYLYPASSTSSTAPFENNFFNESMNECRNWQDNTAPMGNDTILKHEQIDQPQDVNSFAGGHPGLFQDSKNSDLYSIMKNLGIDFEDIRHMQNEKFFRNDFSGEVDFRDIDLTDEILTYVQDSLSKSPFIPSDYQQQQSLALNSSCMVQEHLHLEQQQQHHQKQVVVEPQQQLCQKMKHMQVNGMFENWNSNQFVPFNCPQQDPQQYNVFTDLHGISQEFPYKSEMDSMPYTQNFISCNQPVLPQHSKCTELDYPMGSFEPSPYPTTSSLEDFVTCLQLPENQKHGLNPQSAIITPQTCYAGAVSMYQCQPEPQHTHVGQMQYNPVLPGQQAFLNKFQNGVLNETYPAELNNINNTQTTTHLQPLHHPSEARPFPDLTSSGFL
Wnt act = Wnt/beta-catenin pathway activators, primary screen, cell-based, plate reader, single point; activation, % at 9.35 µM; Wnt/beta-catenin reporter cell assay, activator; AID 743398, 2014; 300,000 tested, 1.2% active; in the data active = activation above about 30%, passing the limit was not always enough; inconclusive = no clear call, values can overlap the other calls;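 note: 0% = neutral control wells and 100% = positive control wells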
AHR act cf = AHR activators, confirmation, cell-based, luminescence, luciferase reporter, human; 2,300 tested, 87% active; activation, % at 9 µM; human cells, AHR-responsive luciferase reporter; shares compounds with AHR activator; in the data active = activation above about 49%;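 note: HepG2 hepatoma cells carrying a DRE-driven firefly luciferase reporter; 0% = vehicle wells and 100% = reference agonist wells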
PXR counter = human PXR activators, counter-screen for AHR activator project, cell-based, luciferase luminescence. shares compounds with AHR activator. cell-based PXR reporter. activation, % at 11.6 µM. 2,300 tested, 88% active. AID 434939, 2010; in the data active = activation above about 11%;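 note: human hepatoma DPX-2 cells expressing full-length human PXR; 0% = DMSO and 100% = reference agonist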
GAA30 counter = GAA30 FXN promoter activators, confirmation, counter-screen for GAA850 frataxin promoter activator project, cell-based, luminescence, HEK293, lucGAA30, triplicate. shares compounds with GAA850 FXN act. HEK293 lucGAA30 FXN promoter luciferase, 24 h; DMSO = 0%, 5 µM ipriflavone = 100%. activation, % at 6 µM. 1,900 tested, 66% active;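 active = mean activation above the mean of solvent-only control wells plus 3 SD, cut at about 22% in these data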;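 note: counterscreen of GAA850 promoter hits where activity marks nonselective or luminescence artifacts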
FXN GAA850 conf = FXN GAA850 promoter activators in reporter cells, confirmation, cell-based, luminescence, HEK293 lucGAA850, triplicate. shares compounds with GAA850 FXN act. HEK293 lucGAA850 FXN promoter luciferase reporter, 24 h; 100% = activation by SAHA. activation, % at 6 µM. 1,900 tested, 86% active;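 active = mean activation above a set limit taken from the primary screen, cut at about 8% in these data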;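 note: 0% = DMSO wells and 100% = 10 µM SAHA wells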
Active calls of the source: *; ? = inconclusive; / = no result given; ! = repeats disagree.

SMILES	GAA850 FXN act	esBAF inh	MITF act	AHR activator	Wnt act	AHR act cf	PXR counter	GAA30 counter	FXN GAA850 conf
O=C(Nc1ccc2c(c1)OCO2)c1ccc(Br)s1	20.1*	12.3	24.9	131.3*	/	93.1*	24.7*	108.4*	38.3*
CC1S/C(=N/N=C2CCCCC2)NC1=O (stereo unspecified)	1.8	2.1	-2.8	14.8	0.0	/	/	/	/
Nc1nc(-c2ccccc2)cc(-c2ccccc2O)n1	9.3*	7.0	-8.0	81.6*	/	174.3*	22.2*	53.5*	47.6*
C[C@@H]1CN([C@@H](C)CO)S(=O)(=O)c2ccc(C#CC(C)(C)O)cc2O[C@@H]1CN(C)Cc1ccccc1	/	-2.4	/	/	/	/	/	/	/
COCC(=O)N(C)C[C@@H]1Oc2ncc(C#Cc3ccccc3)cc2C(=O)N([C@@H](C)CO)C[C@@H]1C	/	1.1	/	/	/	/	/	/	/
O=C(N/N=C/C(Br)=C/c1ccccc1)C1CC1	8.2*	/	17.9	31.8	6.1	/	/	80.8*	31.5*
O=C(Nc1cnccn1)c1cccs1	-0.7	-3.8	-9.9	3.5	/	/	/	/	/
COc1ccc(S(=O)(=O)Nc2cccc3c2O[C@@H](CN(C)S(=O)(=O)c2ccc(F)cc2)[C@@H](C)CN([C@H](C)CO)C3=O)cc1	/	2.0	/	/	/	/	/	/	/
Nc1c(C(=O)c2ccc(Br)cc2)oc2ccccc12	7.7*	/	16.5	122.4*	9.0	175.8*	/	92.9*	34.3*
Cn1c(=O)c2nc(-c3ccccc3)oc2c2ccccc21	11.9*	20.9	/	104.5*	7.9	120.1*	21.7*	43.8*	24.2*
COc1ccccc1NC(=O)Nc1cc(C(C)C)ccc1C	1.5	5.0	-0.7	/	-0.5	/	/	/	/
c1ccc2[nH]c(-c3ccnc4ccccc34)nc2c1	9.4*!	27.0	17.8	90.1*	38.0*	155.8*	25.7*	65.3*	19.0*
O=C(Nc1ccc2c(c1)OCO2)c1n[nH]c(=O)c2ccccc12	9.8*	/	69.7	132.2*	25.3	131.9*	42.5*	100.3*	39.7*
Nc1cccc2c1C(=O)N(CCOc1ccc(F)cc1)C2=O	8.1*	/	67.4	97.7*	26.3	86.7*	28.6*	105.6*	26.3*
Cn1c2ccccc2c(=O)c2ccc(C#Cc3ccccn3)cc21	/	/	/	4.4	-0.6	/	/	/	/
COc1ccc(C(=O)Nc2nc3ccccc3s2)cc1OC	11.2*	78.0*	77.9	11.9	-1.3	/	/	116.0*	28.8*
COc1ccc(CN(C)C[C@H]2Oc3ccc(NS(=O)(=O)c4ccccc4)cc3C(=O)N([C@H](C)CO)C[C@@H]2C)cc1	/	-3.7	/	/	/	/	/	/	/
CN(C)C(=O)C[C@H]1CC[C@H](NS(=O)(=O)c2ccccc2)[C@@H](CO)O1	/	-6.8	/	/	/	/	/	/	/
NNc1nc2c(-c3ccc(Cl)cc3)nnn2c2ccccc12	8.2*	/	43.2	97.2*	0.0	117.3*	16.1*	128.8*	37.5*
COc1cccc2sc3cc(NCc4ccc(C)o4)ccc3c(=O)c12	7.7*	?	?	95.7*	7.2	95.2*	54.8*	87.9*	34.2*
COc1ccc2c(c1)C(c1ccc(N3CCOCC3)cc1)=NNC(c1cccnc1)=N2	-0.1	/	3.2	8.2	-3.1	/	/	/	/
CCCN1[C@@H]2c3ccc(-c4ccc(F)cc4)c(=O)n3C[C@@H]2[C@@H](CO)[C@@H]1C(=O)OC	/	-1.5	/	/	/	/	/	/	/
O=c1c2ccccc2nc(SCc2nc3ccccc3s2)n1CCCO	14.2*	36.3	73.8	88.6*	41.0*	107.3*	51.9*	102.3*	43.4*
Cc1cc(C)n2nc(-c3cccc(Br)c3)cc2n1	9.1*	?	12.2	106.9*	-3.9	129.1*	17.6*	106.5*	44.0*
COc1ccc(S(=O)(=O)N(C)C[C@@H]2OCCCC[C@H](C)Oc3ccc(NC(=O)Nc4ccc(C(F)(F)F)cc4)cc3C(=O)N([C@H](C)CO)C[C@@H]2C)cc1	/	-3.8	/	/	/	/	/	/	/
SMILES	GAA850 FXN act	esBAF inh	MITF act	AHR activator	Wnt act	AHR act cf	PXR counter	GAA30 counter	FXN GAA850 conf
COc1ccc(-c2nnc(SCC(=O)N3CCCCC3)o2)cc1	1.3	37.8	35.1	10.9	5.3	/	/	/	/
Cc1[nH]c2ccccc2c1SCc1ccccc1	15.4*	1.1	/	128.4*	-2.2	102.7*	37.9*	12.8	7.3
CO[C@H]1CN(C)C(=O)c2ccc(NC(=O)C3CCCC3)cc2OC[C@@H](C)N(C(=O)CC2CC2)C[C@@H]1C	/	-1.8	/	/	/	/	/	/	/
Cc1cc(C(=O)Nc2cccc3c2O[C@@H](CN(C)C(=O)Nc2ccc4c(c2)OCO4)[C@@H](C)CN([C@@H](C)CO)C3=O)n(C)n1	/	-0.2	/	/	/	/	/	/	/
COc1cc(-c2cnc3c(NC=O)cc(-c4ccc(N5CCN(C)CC5)cc4)cn23)cc(OC)c1OC	10.8*	0.8	/	/	1.0	/	/	109.5*	51.2*
Clc1ccc(OCCn2ccnc2)c(Br)c1	0.3	/	0.5	33.5	/	/	/	/	/
Cc1cc(O)cc(O[C@H]2OC(CO)[C@H](O)[C@@H](O)[C@H]2O)c1 (stereo partly specified)	0.2	-6.2	-4.8	3.2	-0.9	/	/	/	/
COc1ccccc1-c1ccc2c(c1)[C@H]1[C@H](CCN1S(=O)(=O)c1cccc(C)c1)[C@@H](CO)N2	/	-10.2	/	/	/	/	/	/	/
c1ccc2c(-c3nc(-c4ccncc4)no3)cccc2c1	10.1*	46.5*	50.6	99.3*	/	114.0*	14.8*	100.8*	31.8*
C(=N\Nc1ncnc2sc3c(c12)CCC3)/c1ccncc1	4.5	-1.8	-2.8	81.4*	2.2	124.4*	28.6*	/	/
O=C(CCl)Nc1cc(S(=O)(=O)N2CCCCCC2)ccc1Cl	10.8*	/	-56.8	-1.5	2.7	/	/	-10.0	13.8*
COc1cccc(/C=C/c2ccc3cccc(O)c3n2)c1	8.7*	-62.3	3.9	83.1*	?	120.2*	21.7*	3.6	29.2*
